In the library only some 9.2% were active in any assay of this set; here they are far more common.
SMN2 splice up = enhancers of SMN2 splice variant expression | Potency, µM (doses to about 46.1 µM), most hits filed as activators | 2.8% of 210,000 active | HEK293 SMN2-luciferase splicing reporter, luminescence, 30-36 h; further: nearly all actives have a fitted effect of over 55% in size
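qHTS luciferase splicing reporter: luminescence rises when SMN2 exon 7 is included in transfected HEK293 cells. Compound exposure lasted 30-36 h at 37C, with 4.5 mM final sodium butyrate as control, followed by a ONE-Glo read.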
NPC1 promoter act = NPC1 promoter activation. AID 485313. 2.4% of 320,000 active. Potency, µM (titrated, usually from 9.22 µM), actives largely listed as activators. Huh7 NPC1 promoter luciferase reporter, 24 h; further: nearly all actives have a fitted effect of over 60% in size
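NPC1 promoter–luciferase Huh7 cells; 24 h compound; luminescence.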
Rab9 prom act = Rab9 promoter activation | 2.8% of 320,000 active | Huh7 Rab9 promoter-luciferase reporter, luminescence, 24 h | Potency, µM (top dose mostly 9.22 µM), most hits filed as activators | AID 485297; further: nearly all actives have a fitted effect of over 60% in size
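Promoter activation is measured as luciferase luminescence in Huh7 cells stably transfected with a Rab9 promoter–luciferase construct, following 24 h compound exposure at 37 °C and 10 min reagent incubation at ambient temperature.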
FLuc counter = counter-screen for miR-21 project: firefly luciferase inhibitors or activators; purified FLuc, Km substrates, luminescence inhibition; P08659; 6.9% of 360,000 active; Potency, µM (top dose mostly 57.5 µM), usual class: inhibitors; further: nearly all actives have a fitted effect of over 55% in size
Target sequence (P08659 whole entry, looked up): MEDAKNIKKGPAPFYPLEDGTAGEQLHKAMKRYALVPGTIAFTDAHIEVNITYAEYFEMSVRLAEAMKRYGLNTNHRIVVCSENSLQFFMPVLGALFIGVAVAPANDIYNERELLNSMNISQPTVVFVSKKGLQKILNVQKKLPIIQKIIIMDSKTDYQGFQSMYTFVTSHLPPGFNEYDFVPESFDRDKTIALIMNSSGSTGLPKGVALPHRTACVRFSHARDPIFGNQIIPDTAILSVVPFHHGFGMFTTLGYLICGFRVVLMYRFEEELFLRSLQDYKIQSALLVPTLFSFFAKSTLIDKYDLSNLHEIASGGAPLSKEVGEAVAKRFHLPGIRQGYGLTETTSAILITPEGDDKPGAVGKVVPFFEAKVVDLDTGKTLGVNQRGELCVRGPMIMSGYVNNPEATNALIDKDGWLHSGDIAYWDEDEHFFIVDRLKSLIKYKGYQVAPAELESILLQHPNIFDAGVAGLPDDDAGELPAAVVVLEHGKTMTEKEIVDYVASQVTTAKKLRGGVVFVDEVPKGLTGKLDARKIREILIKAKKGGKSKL
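Purified P. pyralis luciferase (10nM final) with 10uM D-luciferin and 10uM ATP (Km levels) in 50mM Tris acetate pH 7.5, 10mM Mg acetate, 0.01% Tween-20, 0.05% BSA; qHTS 6-point titration, ~60 µM downward; luminescence read.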
ELG1 DNA repair = blocks ELG1-dependent DNA repair in HEK293T cells. HEK293T ELG1-luciferase reporter, luminescence, 16 h; DNA damage induced by 5-fluorouridine. Potency, µM (top dose mostly 46.1 µM), actives largely listed as inhibitors. 2.3% of 330,000 active. AID 504467; further: nearly all actives have a fitted effect of over 55% in size
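Overnight (16 hr) co-exposure of 2,000 cells/well to 5-fluorouridine and compound at 37 °C preceded detection. Luciferase was quantified via ONE-Glo luminescence; loss of signal denotes inhibition.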
ELG1 genotoxic = induces genotoxicity in HEK293T cells with luciferase-tagged ELG1; 1.3% of 330,000 active; HEK293T ELG1-luciferase reporter, luminescence, 16 h; Potency, µM (doses to about 46 µM), most hits filed as activators; further: nearly all actives have a fitted effect of over 60% in size
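After overnight (16 hr) compound treatment at 37 °C, ELG1-luciferase HEK293T cells were lysed with ONE-Glo; luminescence quantified 30 min later at room temperature.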
Of the large screens only hits and unclear results are named; the others gave an inactive call. The call rests on the fitted dose curve; in most records, active means well fitted curve in the direction sought with a large enough effect; inconclusive means small, poorly fitted or top-dose-only effect, or another doubt; inactive means no such curve, though single readings can be large; an effect the other way counts as inactive or inconclusive.

O=C(Cn1cnc2scc(-c3ccc(Br)cc3)c2c1=O)N1CCOCC1	none
COc1cccc(-c2nc(SCc3cc(=O)c4cc(Cl)ccc4[nH]3)n[nH]2)c1	none (no result: SMN2 splice up, NPC1 promoter act, Rab9 prom act, ELG1 DNA repair, ELG1 genotoxic)
CCCOc1ccc(CCCN=C(N)N)cc1Cl	ELG1 DNA repair 13µM (no result: SMN2 splice up)
O=C(COC(=O)C1CCCC1)Nc1ncc(Cl)cc1Cl	FLuc counter inconclusive, ELG1 DNA repair inconclusive (no result: SMN2 splice up)
CCOC(=O)Cc1nc2ccccc2[nH]1	none
COc1ccc(-c2nc3ccccc3s2)cc1NC(C)=O	SMN2 splice up 11µM, NPC1 promoter act 2.5µM, Rab9 prom act 2.2µM, FLuc counter 6.7µM, ELG1 DNA repair inconclusive, ELG1 genotoxic 16µM
COc1cccc(OC)c1C(=O)OCC(=O)Nc1ccc(OC(F)(F)F)cc1	ELG1 DNA repair 21µM
O=C1NC(c2ccc(Cl)cc2)Oc2ccccc21 (stereo not given)	none (no result: SMN2 splice up)
O=C(/C=C/c1ccccc1)N1CCN(CCN2C(=O)c3cccc4cccc(c34)C2=O)CC1	ELG1 DNA repair 10µM
COc1ccc(-c2cc(C(=O)Nc3c(C(=O)c4ccc(C)c(F)c4)oc4ccccc34)no2)cc1	none (no result: SMN2 splice up, NPC1 promoter act, Rab9 prom act, ELG1 DNA repair, ELG1 genotoxic)
COc1ccc(C(=O)Nc2ccc3c(c2)Cc2ccccc2-3)cc1	none
Cn1c(NC(=O)/C=C/c2ccco2)cc(=O)n(C)c1=O	FLuc counter inconclusive, ELG1 DNA repair inconclusive
O=C(Cn1c(-c2cccs2)cc2ccccc21)N1CCN(c2ccccc2F)CC1	none (no result: SMN2 splice up, NPC1 promoter act, Rab9 prom act, ELG1 DNA repair, ELG1 genotoxic)
Cc1nccc(-c2cccc(NC(=O)Nc3ccc(Cl)cc3)c2)n1	FLuc counter 4.8µM (no result: SMN2 splice up)
O=C(/C=C/NNC(=O)c1ccccc1)c1ccccc1	FLuc counter inconclusive, ELG1 DNA repair inconclusive, ELG1 genotoxic inconclusive
O=C(O/N=C1\CCCc2ccccc21)c1cccc(Cl)c1	FLuc counter 3µM
O=C(Nc1nccs1)C(c1ccccc1)N1CCCC1 (stereo not given)	none
O=C(c1ccc(-c2ccc([N+](=O)[O-])cc2)o1)N1CCCCC1	SMN2 splice up inconclusive, NPC1 promoter act 4µM, Rab9 prom act 1µM, FLuc counter 6.7µM, ELG1 DNA repair inconclusive, ELG1 genotoxic inconclusive
O=C(OCC1COc2ccccc2O1)c1c(F)cccc1F (stereo not given)	FLuc counter 15.1µM, ELG1 DNA repair inconclusive, ELG1 genotoxic inconclusive (no result: SMN2 splice up)
CCCc1ccc(C(=O)/C=C/N(C)C)cc1	NPC1 promoter act 1.1µM, Rab9 prom act 1.4µM, FLuc counter 5.4µM, ELG1 DNA repair inconclusive, ELG1 genotoxic 9.2µM (no result: SMN2 splice up)
COc1ccc(Br)c(C(=O)Nc2ccc(F)cc2)c1	none (no result: SMN2 splice up)
Cc1cc2cc(OCC(=O)O)ccc2n1C	none
Cc1cccc(C(=O)N2CCCC(c3nc(-c4ccc(C)o4)no3)C2)c1 (stereo not given)	NPC1 promoter act inconclusive, Rab9 prom act 3.98µM, FLuc counter inconclusive, ELG1 DNA repair inconclusive (no result: SMN2 splice up)
O=C(COC(=O)c1ccco1)Nc1nc2ccccc2s1	FLuc counter inconclusive, ELG1 DNA repair inconclusive
COc1ccc2nc(NC(=O)c3cccs3)sc2c1	NPC1 promoter act 0.32µM, Rab9 prom act 0.28µM, FLuc counter 0.67µM, ELG1 DNA repair inconclusive, ELG1 genotoxic inconclusive (no result: SMN2 splice up)
COc1ccc(Nc2cc(C)c3ccc(O)cc3n2)cc1	FLuc counter 24µM (no result: SMN2 splice up)
COc1ccc(Nc2ncnc3c2c(C)c(C)n3CCO)cc1	NPC1 promoter act 1µM, Rab9 prom act 1.6µM, FLuc counter 5.4µM, ELG1 DNA repair inconclusive, ELG1 genotoxic 8.2µM (no result: SMN2 splice up)
